Assay results as given in publication PMC7862700, “An all-to-all approach to the identification of sequence-specific readers for epigenetic DNA modifications on cytosine”.

Columns and labels:
Assay in all cases: DAPPL (digital affinity profiling via proximity ligation, sequencing); 10 mM Tris-HCl pH 7.5, 50 mM NaCl, 1 mM DTT, 4% glycerol, room temperature, 30 min; GST-TFs on glutathione beads, 16-mer random dsDNA library, 0.1% formaldehyde crosslink after washing; high values mean tight binding
Conditions in all cases: protein: recombinant; tags: N-terminal GST; dsDNA, one strand shown
FLI1 = target: T1, FLI1 (Homo sapiens, UniProt Q01543 1-452)
T1 sequence: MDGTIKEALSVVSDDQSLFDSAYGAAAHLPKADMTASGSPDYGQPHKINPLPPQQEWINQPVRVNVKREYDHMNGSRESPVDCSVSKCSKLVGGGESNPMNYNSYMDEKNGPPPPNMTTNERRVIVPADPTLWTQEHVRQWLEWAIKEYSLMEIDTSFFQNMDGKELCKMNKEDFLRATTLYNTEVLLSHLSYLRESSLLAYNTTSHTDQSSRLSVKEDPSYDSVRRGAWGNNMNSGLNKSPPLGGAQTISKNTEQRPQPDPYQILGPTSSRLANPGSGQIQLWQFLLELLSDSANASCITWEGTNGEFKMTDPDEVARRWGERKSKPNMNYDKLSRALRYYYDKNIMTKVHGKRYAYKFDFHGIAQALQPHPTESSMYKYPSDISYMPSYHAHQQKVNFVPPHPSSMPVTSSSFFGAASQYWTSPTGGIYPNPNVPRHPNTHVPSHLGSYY
Method in brief: (§1)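 Binding signal is each hexamer's read frequency for a factor divided by its frequency in the tag-only sample. The factors were GST-fused human transcription factors from yeast, captured on glutathione beads, DNA-barcoded and pooled with that sample. Pools were incubated with 200 nmole of a random double-stranded 16-mer DNA library in Tris/NaCl/DTT/glycerol buffer at room temperature for 30 min, then washed, crosslinked with 0.1% formaldehyde, proximity-ligated with BsaI/T4 ligase (1 h, 37 °C), PCR-amplified and sequenced on an Illumina NextSeq500.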

ELK1 = target: T2, ELK1 (Homo sapiens, UniProt P19419 1-428)
T2 sequence: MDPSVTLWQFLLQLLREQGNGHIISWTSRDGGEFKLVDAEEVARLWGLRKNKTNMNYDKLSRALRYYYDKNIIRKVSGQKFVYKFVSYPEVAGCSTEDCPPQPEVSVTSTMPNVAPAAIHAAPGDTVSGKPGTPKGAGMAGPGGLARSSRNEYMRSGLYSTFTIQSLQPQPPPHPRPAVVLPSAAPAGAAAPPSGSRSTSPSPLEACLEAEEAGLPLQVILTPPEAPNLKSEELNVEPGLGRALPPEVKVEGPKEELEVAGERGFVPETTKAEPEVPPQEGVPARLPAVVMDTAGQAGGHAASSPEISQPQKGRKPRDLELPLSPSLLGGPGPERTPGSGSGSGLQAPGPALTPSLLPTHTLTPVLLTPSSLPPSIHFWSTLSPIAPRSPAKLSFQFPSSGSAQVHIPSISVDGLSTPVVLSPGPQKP
Method in brief: as §1

GABPA = target: T3, GABPA (Homo sapiens, UniProt Q06546 1-454)
T3 sequence: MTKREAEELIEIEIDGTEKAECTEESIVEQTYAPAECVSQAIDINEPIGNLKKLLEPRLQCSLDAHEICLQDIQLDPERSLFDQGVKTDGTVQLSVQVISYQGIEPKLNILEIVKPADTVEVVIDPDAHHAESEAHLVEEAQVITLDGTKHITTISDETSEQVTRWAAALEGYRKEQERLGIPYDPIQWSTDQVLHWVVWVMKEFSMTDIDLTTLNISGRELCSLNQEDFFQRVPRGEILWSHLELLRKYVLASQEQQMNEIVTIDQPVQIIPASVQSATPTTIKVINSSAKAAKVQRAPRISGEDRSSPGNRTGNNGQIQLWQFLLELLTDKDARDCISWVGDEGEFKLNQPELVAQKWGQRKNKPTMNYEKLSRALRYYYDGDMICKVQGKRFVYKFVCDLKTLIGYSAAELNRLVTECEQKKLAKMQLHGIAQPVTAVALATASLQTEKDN
Method in brief: as §1

ERG = target: T4, ERG (Homo sapiens, UniProt P11308 1-479)
T4 sequence: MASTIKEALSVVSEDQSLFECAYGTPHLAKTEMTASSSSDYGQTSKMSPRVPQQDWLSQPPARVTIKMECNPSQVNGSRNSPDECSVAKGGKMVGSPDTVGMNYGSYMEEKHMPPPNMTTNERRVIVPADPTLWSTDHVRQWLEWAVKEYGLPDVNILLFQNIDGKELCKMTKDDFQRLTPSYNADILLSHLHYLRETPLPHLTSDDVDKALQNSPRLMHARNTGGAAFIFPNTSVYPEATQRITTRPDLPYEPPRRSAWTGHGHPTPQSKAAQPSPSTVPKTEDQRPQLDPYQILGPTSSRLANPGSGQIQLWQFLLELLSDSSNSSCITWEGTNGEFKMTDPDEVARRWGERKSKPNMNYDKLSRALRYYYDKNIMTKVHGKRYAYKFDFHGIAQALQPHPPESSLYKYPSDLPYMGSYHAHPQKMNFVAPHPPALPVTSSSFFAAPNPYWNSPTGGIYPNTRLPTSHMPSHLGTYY
Method in brief: as §1

ELF1 = ELF1 (Homo sapiens, UniProt P32519 1-619)
Chain of ELF1 (P32519 whole entry): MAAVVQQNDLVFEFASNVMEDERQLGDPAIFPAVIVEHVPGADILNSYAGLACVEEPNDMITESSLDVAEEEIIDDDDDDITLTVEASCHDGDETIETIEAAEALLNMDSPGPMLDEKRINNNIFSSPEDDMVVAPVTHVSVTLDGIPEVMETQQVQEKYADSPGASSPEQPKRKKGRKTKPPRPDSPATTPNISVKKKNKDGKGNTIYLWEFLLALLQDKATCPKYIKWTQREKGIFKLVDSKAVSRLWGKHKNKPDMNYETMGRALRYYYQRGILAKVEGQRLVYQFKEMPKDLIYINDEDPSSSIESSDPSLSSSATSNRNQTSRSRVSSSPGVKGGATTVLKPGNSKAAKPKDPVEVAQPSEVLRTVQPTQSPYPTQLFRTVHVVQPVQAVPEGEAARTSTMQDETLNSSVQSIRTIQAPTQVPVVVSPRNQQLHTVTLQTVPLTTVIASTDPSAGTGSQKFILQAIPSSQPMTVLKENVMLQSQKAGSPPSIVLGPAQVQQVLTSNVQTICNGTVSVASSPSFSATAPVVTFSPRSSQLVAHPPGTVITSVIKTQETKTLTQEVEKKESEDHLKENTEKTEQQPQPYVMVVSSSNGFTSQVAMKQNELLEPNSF
Method in brief: as §1

EHF = target: T5, EHF (Homo sapiens, UniProt Q9NZC4 1-300)
T5 sequence: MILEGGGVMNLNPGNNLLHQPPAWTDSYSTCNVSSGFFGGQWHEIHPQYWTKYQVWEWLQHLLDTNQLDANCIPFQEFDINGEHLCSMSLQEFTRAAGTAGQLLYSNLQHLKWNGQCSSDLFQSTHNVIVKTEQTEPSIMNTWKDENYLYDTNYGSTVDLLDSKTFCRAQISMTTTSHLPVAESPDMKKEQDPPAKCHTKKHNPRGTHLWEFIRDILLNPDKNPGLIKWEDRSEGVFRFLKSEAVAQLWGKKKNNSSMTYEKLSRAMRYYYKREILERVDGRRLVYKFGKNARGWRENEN
Method in brief: as §1

SPI1 = SPI1 (Homo sapiens, UniProt P17947 1-270)
Method in brief: as §1

SPIB = SPIB (Homo sapiens, UniProt Q01892 1-262)
Chain of SPIB (Q01892 whole entry): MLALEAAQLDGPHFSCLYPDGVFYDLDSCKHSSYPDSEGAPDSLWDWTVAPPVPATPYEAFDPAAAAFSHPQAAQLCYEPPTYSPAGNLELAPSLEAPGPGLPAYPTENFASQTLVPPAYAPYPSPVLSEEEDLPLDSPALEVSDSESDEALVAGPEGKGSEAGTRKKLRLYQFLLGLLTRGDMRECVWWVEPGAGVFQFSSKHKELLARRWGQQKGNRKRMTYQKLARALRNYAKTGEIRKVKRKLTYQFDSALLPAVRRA
Method in brief: as §1

ELK3 = target: T6, ELK3 (Homo sapiens, UniProt P41970 1-407)
T6 sequence: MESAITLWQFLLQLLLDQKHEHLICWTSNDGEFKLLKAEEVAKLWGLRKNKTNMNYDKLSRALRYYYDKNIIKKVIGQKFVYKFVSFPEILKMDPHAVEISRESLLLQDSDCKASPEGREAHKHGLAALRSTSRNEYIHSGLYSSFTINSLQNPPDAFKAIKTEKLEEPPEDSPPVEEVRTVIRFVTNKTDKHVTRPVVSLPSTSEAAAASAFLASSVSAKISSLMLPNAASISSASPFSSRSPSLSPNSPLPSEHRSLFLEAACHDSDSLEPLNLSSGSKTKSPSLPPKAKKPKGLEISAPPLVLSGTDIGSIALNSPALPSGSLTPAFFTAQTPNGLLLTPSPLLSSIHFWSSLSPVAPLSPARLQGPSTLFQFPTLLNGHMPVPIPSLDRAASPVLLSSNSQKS
Method in brief: as §1

| Sequence | binding signal (FLI1) | binding signal (ELK1) | binding signal (GABPA) | binding signal (ERG) | binding signal (ELF1) | binding signal (EHF) | binding signal (SPI1) | binding signal (SPIB) | binding signal (ELK3) |
| --- | --- | --- | --- | --- | --- | --- | --- | --- | --- |
| AACACT | 1.27 fold enrichment (6-mer frequency, TF over GST control) | 1.38 fold enrichment (6-mer frequency, TF over GST control) | 1.32 fold enrichment (6-mer frequency, TF over GST control) | 1.31 fold enrichment (6-mer frequency, TF over GST control) | 1.32 fold enrichment (6-mer frequency, TF over GST control) | 1.35 fold enrichment (6-mer frequency, TF over GST control) | 1.36 fold enrichment (6-mer frequency, TF over GST control) | 1.31 fold enrichment (6-mer frequency, TF over GST control) | 1.23 fold enrichment (6-mer frequency, TF over GST control) |
| GATGAC | 1.58 fold enrichment (6-mer frequency, TF over GST control) | 1.51 fold enrichment (6-mer frequency, TF over GST control) | 1.62 fold enrichment (6-mer frequency, TF over GST control) | 1.59 fold enrichment (6-mer frequency, TF over GST control) | 1.6 fold enrichment (6-mer frequency, TF over GST control) | 1.43 fold enrichment (6-mer frequency, TF over GST control) | 1.58 fold enrichment (6-mer frequency, TF over GST control) | 1.45 fold enrichment (6-mer frequency, TF over GST control) | 1.45 fold enrichment (6-mer frequency, TF over GST control) |
| TTGTTA | 1.32 fold enrichment (6-mer frequency, TF over GST control) | 1.34 fold enrichment (6-mer frequency, TF over GST control) | 1.32 fold enrichment (6-mer frequency, TF over GST control) | 1.33 fold enrichment (6-mer frequency, TF over GST control) | 1.29 fold enrichment (6-mer frequency, TF over GST control) | 1.36 fold enrichment (6-mer frequency, TF over GST control) | 1.26 fold enrichment (6-mer frequency, TF over GST control) | 1.33 fold enrichment (6-mer frequency, TF over GST control) | 1.47 fold enrichment (6-mer frequency, TF over GST control) |
| CAATAT | 1.27 fold enrichment (6-mer frequency, TF over GST control) | 1.29 fold enrichment (6-mer frequency, TF over GST control) | 1.26 fold enrichment (6-mer frequency, TF over GST control) | 1.2 fold enrichment (6-mer frequency, TF over GST control) | 1.28 fold enrichment (6-mer frequency, TF over GST control) | 1.24 fold enrichment (6-mer frequency, TF over GST control) | 1.23 fold enrichment (6-mer frequency, TF over GST control) | 1.23 fold enrichment (6-mer frequency, TF over GST control) | 1.31 fold enrichment (6-mer frequency, TF over GST control) |
| GTCTCC | 1.45 fold enrichment (6-mer frequency, TF over GST control) | 1.5 fold enrichment (6-mer frequency, TF over GST control) | 1.52 fold enrichment (6-mer frequency, TF over GST control) | 1.26 fold enrichment (6-mer frequency, TF over GST control) | 1.39 fold enrichment (6-mer frequency, TF over GST control) | 1.4 fold enrichment (6-mer frequency, TF over GST control) | 1.52 fold enrichment (6-mer frequency, TF over GST control) | 1.43 fold enrichment (6-mer frequency, TF over GST control) | 1.56 fold enrichment (6-mer frequency, TF over GST control) |
| CTGTTC | 1.47 fold enrichment (6-mer frequency, TF over GST control) | 1.42 fold enrichment (6-mer frequency, TF over GST control) | 1.38 fold enrichment (6-mer frequency, TF over GST control) | 1.39 fold enrichment (6-mer frequency, TF over GST control) | 1.38 fold enrichment (6-mer frequency, TF over GST control) | 1.47 fold enrichment (6-mer frequency, TF over GST control) | 1.42 fold enrichment (6-mer frequency, TF over GST control) | 1.39 fold enrichment (6-mer frequency, TF over GST control) | 1.47 fold enrichment (6-mer frequency, TF over GST control) |
| CTTTGT | 1.34 fold enrichment (6-mer frequency, TF over GST control) | 1.3 fold enrichment (6-mer frequency, TF over GST control) | 1.2 fold enrichment (6-mer frequency, TF over GST control) | 1.27 fold enrichment (6-mer frequency, TF over GST control) | 1.36 fold enrichment (6-mer frequency, TF over GST control) | 1.48 fold enrichment (6-mer frequency, TF over GST control) | 1.36 fold enrichment (6-mer frequency, TF over GST control) | 1.22 fold enrichment (6-mer frequency, TF over GST control) | 1.29 fold enrichment (6-mer frequency, TF over GST control) |
| TCCAAG | 1.16 fold enrichment (6-mer frequency, TF over GST control) | 1.1 fold enrichment (6-mer frequency, TF over GST control) | 1.16 fold enrichment (6-mer frequency, TF over GST control) | 1.02 fold enrichment (6-mer frequency, TF over GST control) | 1.17 fold enrichment (6-mer frequency, TF over GST control) | 1.06 fold enrichment (6-mer frequency, TF over GST control) | 1.03 fold enrichment (6-mer frequency, TF over GST control) | 1.09 fold enrichment (6-mer frequency, TF over GST control) | 1.08 fold enrichment (6-mer frequency, TF over GST control) |
